Compound activity as filed in PubChem.
In the library only some 2.4% were active in any assay of this set; here they are far more common.
PKM2 activator = increases activity of human pyruvate kinase M2. P14618. purified PKM2, Kinase-Glo ATP luminescence, activation; response scale: 0% is enzyme alone, no compound. Potency, µM (highest dose often 57.5 µM), for the others: at the top dose activation, most hits filed as activators. 260,000 tested, 0.34% active; further: on the % scale 0 is the no-effect control and ±100 the full control effect; nearly all actives have a fitted effect of over 55% in size
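Purified hPK-M2 (>95% pure) converted ADP (0.1 mM final) to ATP with 0.5 mM PEP in 50 mM imidazole pH7.2, KCl, MgCl2, Tween 20, BSA; 1 h at room temperature. ATP detected by Kinase-Glo luminescence.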
Rango complex inh = Rango-importin beta binding inhibition; 340,000 tested, 0.031% active; Rango CFP/YFP FRET sensor + importin beta, 45 min; Q14974; AID 540263; Potency, µM (top dose mostly 92.2 µM), for the others: top-dose inhibition of complex formation; calls by dose curve;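 further: 0% = DMSO wells and 100% = buffer wells lacking importin beta; nearly all actives have a fitted effect of over 15% in size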
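FRET biosensor Rango (snurportin 1 IBB between N-terminal EYFP and C-terminal Cerulean), 50 nM in PBS/1 mM DTT/0.02% Tween-20/0.1% BSA, preincubated 5 min RT with compound; 0.125 microM importin beta added, 45 min RT, CFP/YFP FRET ratio read.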
Tb PFK inh = T. brucei PFK enzyme inhibition. O15648. T. brucei PFK, ADP-Glo luminescence. Potency, µM (series often up to 57.5 µM), for the others: at the top dose activity, negative = inhibition, most hits filed as inhibitors. 330,000 tested, 0.17% active;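 further: 0% = uninhibited 1x PFK enzyme wells and -100% = no-enzyme wells; nearly all actives have a fitted effect of over 60% in size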
Target sequence (O15648 whole entry, looked up): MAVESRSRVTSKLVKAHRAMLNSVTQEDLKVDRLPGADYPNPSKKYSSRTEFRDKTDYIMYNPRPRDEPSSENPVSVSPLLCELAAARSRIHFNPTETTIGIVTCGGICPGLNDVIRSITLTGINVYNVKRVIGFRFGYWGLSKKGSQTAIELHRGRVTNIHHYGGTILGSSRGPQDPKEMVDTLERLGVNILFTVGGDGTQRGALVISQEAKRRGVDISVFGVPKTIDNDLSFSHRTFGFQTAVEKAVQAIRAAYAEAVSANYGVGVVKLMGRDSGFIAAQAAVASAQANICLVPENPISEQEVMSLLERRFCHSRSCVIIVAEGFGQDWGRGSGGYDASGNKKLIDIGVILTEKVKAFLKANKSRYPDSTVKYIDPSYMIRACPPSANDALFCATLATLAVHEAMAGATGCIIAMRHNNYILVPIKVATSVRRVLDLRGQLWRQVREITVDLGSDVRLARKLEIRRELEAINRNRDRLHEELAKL
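In TEA buffer at pH 8.0 with 5 mM MgCl2, enzyme (1.25 nM) converted F6P (0.5 mM) and ATP (0.1 mM) for 45 min at room temperature. ADP product was read by luciferase luminescence.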
PGK inhibitor = T. brucei PGK inhibition. P07378. PGK/GAPDH coupled, Kinase-Glo luminescence, 60 min. Potency, µM (titrated, usually from 57.5 µM), for inactives: top-dose activity change, negative = inhibition, hits mostly inhibitors. 380,000 tested, 0.043% active. AID 602233; further: on the % scale 0 is the no-effect control and ±100 the full control effect; nearly all actives have a fitted effect of over 60% in size
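Recombinant glycosomal PGK reaction used 1,3-bisphosphoglycerate generated in-well by GAPDH (100nM final) in 100mM TEA pH 7.6, 5mM MgCl2, 0.01% Tween-20. After 60 minutes at room temperature, ATP was read by Kinase-Glo Plus luminescence end-point.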
Rango release inh = inhibition of RanGTP-driven Rango-importin beta dissociation | 340,000 tested, 0.071% active | O95149+P62826 | Biochemical FRET Rango-importin beta, RanGTP-induced dissociation | Potency, µM (series often up to 46.1 µM), for the others: at the highest dose activity change, negative = inhibition | AID 540253; calls by dose curve; further: % of control where 0% means no effect; nearly all actives have a fitted effect of over 45% in size
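Compounds sat 5 min at room temperature with 0.1 uM Rango biosensor plus 0.25 uM importin beta, then FRET pre-read. RanGTP-RCC1 (0.6 uM Ran, 2mM GTP, 0.2 uM RCC1) added for 45 min, and the CFP/YFP post-read measured blocked complex dissociation.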
ELG1 repair inh = ELG1-dependent DNA repair inhibition | HEK293T ELG1-luciferase reporter, luminescence, 16 h; DNA damage induced by 5-fluorouridine | Potency, µM (top dose mostly 46.1 µM), without a hit: at the top dose activity change, negative = inhibition, hits mostly inhibitors | 330,000 tested, 2.3% active; further: on the % scale 0 is the no-effect control and ±100 the full control effect; nearly all actives have a fitted effect of over 55% in size
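HEK293T cells expressing luciferase-tagged ELG1 (2,000/well) received 5-Fluorouridine plus compound or DMSO for 16 hr at 37 °C. Luciferase was read by ONE-Glo luminescence after 30 min at room temperature.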
* hit, by the source's call; i = inactive; ? = inconclusive; . = not tested or not shown. Unless noted, the call rests on the fitted dose curve; in most records, active means well fitted curve in the direction sought with a large enough effect; inconclusive means small, poorly fitted or top-dose-only effect, or another doubt; inactive means no such curve, though single readings can be large; an effect the other way counts as inactive or inconclusive. Potency means the concentration at half of the fitted maximal effect.

SMILES | PKM2 activator | Rango complex inh | Tb PFK inh | PGK inhibitor | Rango release inh | ELG1 repair inh
CCCCCn1c(=O)c(C(=O)Nc2cccc(C)n2)c(O)c2ccccc21 | 10% | 1% | -2% | 9% | 3% | 18%
CC(C)n1c(N2CCN(S(=O)(=O)c3cccc([N+](=O)[O-])c3)CC2)nc2ccccc21 | 0% | 0% | 3% | i | 1% | 23µM*
OC[C@H]1O[C@@H](n2cnc3cc(Cl)c(Cl)cc32)[C@H](O)[C@@H]1O | . | -1% | 0% | -5% | 4% | 8.9µM*
O=C(c1ccccc1)C1NC1c1ccccc1 (stereo not drawn) | 0% | 0% | 1% | 8% | 21% | ?
CCOc1ccc(CN2C(=O)c3ccccc3Sc3ccc(C(=O)N4CCC5(CC4)OCCO5)cc32)cc1 | . | . | . | 4% | . | .
Cc1ccc(-n2c(/C=C/c3ccc(Br)s3)nc3ccccc3c2=O)cc1C | . | . | . | 1% | . | .
CC(=O)N1N=C(c2cccnc2)CC1c1ccccc1O (stereo not drawn) | 5µM* | 2% | 0% | 0% | 7% | -1%
O=C(COc1ccccc1Cl)N1CCN(CCc2ccccn2)CC1 | . | . | . | i | . | .
CCN(CC)S(=O)(=O)c1ccc(C(=O)O)cc1 | 0% | ? | 0% | -4% | -8% | ?
CCOC(=O)c1c(C)n(Cc2ccc(F)cc2)c2ccc(O)cc12 | 11µM* | 0% | -7% | -9% | -3% | 1%
C[C@]12CC[C@H]3C(=CCc4cc(O)ccc43)[C@@H]1CCC2=O | 1% | -4% | -4% | 0% | -4% | ?
C=C1C/C(=C/C)C(=O)O[C@@H]2CCN3CC=C(COC(=O)[C@]1(C)O)[C@H]23 | -1% | 13% | 0% | -4% | 7% | 1%
COc1ccc(-n2c(/C=C\c3ccccc3F)nc3ccccc3c2=O)c(OC)c1 | . | . | . | -6% | . | .
CN[C@H]1C[C@H]2O[C@@](C)([C@H]1OC)n1c3ccccc3c3c4c(c5c6ccccc6n2c5c31)C(=O)NC4 | -3% | . | 13% | . | . | 0.52µM*
CCOC(=O)c1c(/N=C/C2C(=O)NC(=S)NC2=O)sc2c1CCC2 | 11% | ? | 5% | -1% | 9.2µM* | -10%
CCOc1ccc(NC(=O)c2cccn(Cc3cccc(Cl)c3)c2=O)cc1 | . | . | . | 5% | . | .
O=C(Nc1ccc2c(c1)OCO2)c1cccn(Cc2cccc([N+](=O)[O-])c2)c1=O | . | . | . | -11% | . | .
N=c1n(CCO)c2ccccc2n1Cc1ccccc1 | 2% | 2% | 0% | -3% | -11% | -17%
CCC(C)NC(=O)c1c(N)n(CC2CCCO2)c2nc3ccccc3nc12 (stereo not drawn) | -1% | ? | -1% | -5% | ? | 21µM*
O=C(O)Cn1cc(C(=O)c2ccccc2F)c2ccccc21 | -12% | -2% | 1% | 8% | ? | -4%
Cc1ccc(-n2c(/C=C/c3cc(Br)cs3)nc3ccccc3c2=O)cc1C | . | . | . | 9% | . | .
Nc1c(C(=O)NCCN2CCOCC2)c2nc3ccccc3nc2n1Cc1ccco1 | -1% | ? | -5% | i | ? | 21µM*
COCCNC(=O)c1c(N)n(Cc2ccco2)c2nc3ccccc3nc12 | 12% | ? | 1% | . | ? | 13µM*
O=C(CSC1c2ccccc2-c2ccccc21)N/N=C/c1ccccc1O | 12% | 4% | -6% | -1% | 11% | 3.7µM*
COC(=O)C1=C(c2ccccc2OCc2ccccc2)C[C@@H]2CC[C@H]1N2C(=O)NCCc1ccc(F)cc1 | . | -2% | 1% | 3% | 0% | 21µM*
SMILES | PKM2 activator | Rango complex inh | Tb PFK inh | PGK inhibitor | Rango release inh | ELG1 repair inh
O=C1NC(=O)C(=Cc2ccc(-c3ccccc3[N+](=O)[O-])o2)C(=O)N1 | 18µM* | -4% | -6% | i | -5% | 22%
CCc1ccccc1NC(=O)c1cccn(Cc2ccccc2F)c1=O | . | . | . | 11% | . | .
CN1CCc2cc(O)cc3c2[C@H]1Cc1ccc(O)c(O)c1-3 | . | -1% | . | -6% | -11% | .
Nc1ccccc1C(=O)OCC(=O)N1CCc2ccccc21 | 2% | 2% | 5% | 7% | 6% | ?
Cc1c(C(=O)N2CCC3(CC2)OCCO3)sc2ncnc(N3CCc4ccccc4C3)c12 | 6% | -1% | 1% | i | 14% | 21µM*
CCCCn1c(N)c(C(=O)NCCN2CCOCC2)c2nc3ccccc3nc21 | -4% | ? | 2% | -10% | ? | 5.8µM*
N/C(=N\N=C/c1ccc(-c2ccc(O)c(C(=O)O)c2)o1)N[N+](=O)[O-] | -7% | ? | 1% | 10µM* | -24% | -17%
C[C@@H]1O[C@@H](O[C@H]2C[C@@H](O)[C@]3(CO)[C@H]4[C@H](O)C[C@]5(C)[C@@H](C6=CC(=O)OC6)CC[C@]5(O)[C@@H]4CC[C@]3(O)C2)[C@H](O)[C@H](O)[C@H]1O | -15% | 2% | -6% | -2% | -1% | 0.16µM*
CCCCn1c(O)c(C(CC)=NCCCN(C)C)c(=O)[nH]c1=O | -2% | -3% | -7% | i | 1% | 6%
C#CCOc1ccc2c(c1)c(C(C)=O)c(C)n2Cc1ccccc1 | -5% | 1% | -3% | 4% | -8% | 21µM*
